Activity calls are given as the source filed them.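 Rule for the calls, unless noted: active = inhibition of the reporter signal at or above 50%; inactive = inhibition below 50%.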

Experiment [1] can be described thus: inhibitors of TNFa-induced NFkB p65 translocation, primary screen, imaging, HUVEC, MLSMR starter and 10KST1 sets (AID 438;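 active = inhibition above 20% together with a positive visual image hit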;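 note: compound added about 3h40 before a 20 min TNFalpha stimulation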;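 for inhibition: signal is the nuclear over cytoplasmic p65 intensity ratio per well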). The settings on record: HUVEC TNFa-induced p65 nuclear translocation; cell count: measured here: nuclei count (cytotoxicity indicator), at 2.08 µM; inhibition: at 2 µM, stronger effect = higher value, 0% TNFa-plus-vehicle, 100% no-TNFa wells.
Experiment [2] in a line: reduction of polyQ htt aggregates in cells – imaging, exon1htt(103Q)mCFP cells, high-content imaging, primary screen (AID 483;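 active = visual image review flags a hit and inhibition of aggregation exceeds 20%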;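 note: compound exposure lasted 3 days before fixation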;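 for nuclei count: percent of the per-plate median nuclei count of sample wells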). The settings on record: exon1htt(103Q)mCFP cell line, aggregate imaging, at 2 µM; inhibition of aggregation: stronger effect = higher value; nuclei count: measured here: cell count, toxicity.
A short description of experiment [3]: endothelial E-selectin expression blockers – imaging, HUVEC, immunofluorescence, MLSMR starter and 10KST1 sets, primary screen (AID 487;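 active = visually confirmed hit in the image check and inhibition above 20%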;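 for inhibition: signal is fraction of cell area covered by stained E-selectin grains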;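 for nuclei count: 100% = median nuclei count of all wells on the same plate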). The settings on record: HUVEC TNFalpha-induced E-selectin immunofluorescence imaging, at 2 µM; inhibition: stronger effect = higher value; nuclei count: measured here: cell number, toxicity.
Experiment [4] can be described thus: Primary imaging screen for DUSP6 inhibitors that restore phospho-Erk in transfected HeLa cells, chemical complementation (AID 609;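 active = compounds giving at least 50% inhibition in the cell-based MKP-3 phosphatase rescue imaging test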;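 for inhibition: phospho-Erk level distribution per well compared with pooled transfected vehicle control wells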). The following applies: HeLa MKP-3 transfected, phospho-Erk imaging KS statistic, at 10 µM, cells stimulated with TPA for 15 min.
For experiment [5], the target named is Dual specificity protein phosphatase 6 (Homo sapiens) (UniProt Q16828). The experiment is described as above. The settings on record: HeLa MKP-3 transfected, phospho-Erk imaging KS statistic; at 10 µM; stronger effect = higher value; cells stimulated with TPA for 15 min.
Experiment [6] addresses Voltage-gated potassium channel subunit beta-2 (Rattus norvegicus) (UniProt P62483). The experiment in a line: inhibitors of rat Kvbeta2 reductase activity – biochemical, NADPH fluorescence, primary screen (AID 622;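 active = fluorescence slope higher than the sample average by over 3 SD, cut at about -0.22 in these data, passing the limit was not always enough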;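 note: slope of raw intensity against log time taken from 70 to 1610 s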). The settings on record: recombinant KvBeta, 4-cyanobenzaldehyde reduction, at 10 µM, stronger effect = higher value.
The target is the same in experiment [7]. The experiment is described as follows: enhancers of rat Kvbeta2 NADPH turnover – biochemical, NADPH fluorescence, primary screen (AID 623;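 active = NADPH fluorescence slope more negative than the mean of all samples by about 3 SD, 99.7% confidence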;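 note: fluorescence intensity change per second fitted from 20 to 320 s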). The following applies: Recombinant KvBeta, NADPH fluorescence decrease slope, 10 min; at 10 µM; stronger effect = lower value.
The target of experiment [8] is Alpha-2C adrenergic receptor (Homo sapiens) (UniProt P18825). The experiment is described as follows: compounds altering alpha2C-coupled GIRK flux – cell-based, HEK293 alpha2C/GIRK1/2, thallium flux, primary screen (AID 624;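 active = fluorescence slope after compound addition differing from the mean of all screened samples at 99.7% confidence, in either direction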;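 note: slope of fluorescence ratio to pre-addition baseline per second over 15 to 24 s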). The following applies: thallium flux BTC fluorescence, at 10 µM, actives lie on both sides.
Experiment [9] is described as follows: inhibitors of larval lipid processing in zebrafish, primary screen, whole organism, PED6 fluorescence, gall bladder and intestine (AID 686;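 active = a full or partial loss of lipid-probe fluorescence in the fish gall bladder, intestine or both, judged by eye; inactive = no fluorescence loss, or compound toxic to the fish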;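 note: larvae 5 to 7 days old with five fish per well; signal comes from phospholipase A2 cleavage of quenched PED6 carried via bile; overnight exposure to compound and PED6 before scoring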). The following applies: Zebrafish larvae PED6 lipid processing, fluorescence scoring; screened at 20 µM (by protocol).
The nature of experiment [10]: loss of swimming-algae plug formation – whole organism, Chlamydomonas reinhardtii, WT vs cilia-less mutant, absorbance, 96-well, primary screen (AID 463189;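 active = inhibition at or above 50% relative to wild type and mutant plate controls; inactive = inhibition below 50%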;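 note: 0% = wild type cc124 cells in DMSO and 100% = ciliumless bld1 mutant cells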). The settings on record: Chlamydomonas reinhardtii gravitaxis, OD600 absorbance, 2 days; at 10 µM; stronger effect = higher value.
A short description of experiment [11]: blockers of RIG-like receptor reporter activation – cell-based, Sendai virus stimulus, luciferase, 10K MLSCN set, TLR/RLR signaling modifier project, primary screen (AID 602276;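 active = inhibition at or above 50% at 10 µM; inactive = inhibition below 50%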;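 note: firefly luciferase from ISG56 promoter only with Renilla not read in this screen; 0% = Sendai virus plus DMSO and 100% = medium plus DMSO without virus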). The following applies: HEK293 RL24 IRF3 luciferase reporter, at 10 µM, stronger effect = higher value. For orientation: In a reporter assay the amount or activity of a reporter protein is the signal.

Experiment [12] is described as follows: TLR3 IRF3 reporter activation blockers – cell-based, poly I:C stimulus, luciferase, 10K MLSCN set, primary screen (AID 602277). The settings on record: HEK293-TLR3 RL24 IRF3 luciferase reporter, at 10 µM, stronger effect = higher value.
[13] abbreviates: measured here: cell density z-score.
Where [14] appears, read: measured here: nuclear c-Myc green intensity z-score.
Setting [15] is: measured here: nuclear pErk red intensity z-score, stronger effect = higher value.

Alpha-2C adrenergic receptor (Homo sapiens), sequence (P18825 whole entry, looked up): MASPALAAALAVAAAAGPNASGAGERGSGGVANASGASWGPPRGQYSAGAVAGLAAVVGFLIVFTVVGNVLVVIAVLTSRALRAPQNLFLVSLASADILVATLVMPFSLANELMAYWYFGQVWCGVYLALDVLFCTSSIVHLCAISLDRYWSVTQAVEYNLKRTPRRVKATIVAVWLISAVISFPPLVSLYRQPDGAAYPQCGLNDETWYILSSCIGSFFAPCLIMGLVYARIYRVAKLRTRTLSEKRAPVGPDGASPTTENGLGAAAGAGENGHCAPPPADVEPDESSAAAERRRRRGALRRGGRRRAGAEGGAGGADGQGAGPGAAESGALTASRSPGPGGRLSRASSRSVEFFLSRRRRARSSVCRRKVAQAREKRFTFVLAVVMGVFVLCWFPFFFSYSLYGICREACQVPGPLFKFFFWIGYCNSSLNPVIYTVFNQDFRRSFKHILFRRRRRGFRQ
Dual specificity protein phosphatase 6 (Homo sapiens), sequence (Q16828 whole entry, looked up): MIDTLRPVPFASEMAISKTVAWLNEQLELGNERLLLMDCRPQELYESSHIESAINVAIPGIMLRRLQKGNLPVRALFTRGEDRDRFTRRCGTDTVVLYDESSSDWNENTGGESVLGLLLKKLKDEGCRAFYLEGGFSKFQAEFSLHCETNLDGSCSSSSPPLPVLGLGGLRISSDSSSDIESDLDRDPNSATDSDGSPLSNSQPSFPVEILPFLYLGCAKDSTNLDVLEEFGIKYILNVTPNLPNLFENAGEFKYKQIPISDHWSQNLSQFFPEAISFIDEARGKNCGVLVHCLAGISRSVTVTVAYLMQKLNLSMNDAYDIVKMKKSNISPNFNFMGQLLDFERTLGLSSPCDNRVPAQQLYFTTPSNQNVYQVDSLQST
Voltage-gated potassium channel subunit beta-2 (Rattus norvegicus), sequence (P62483 whole entry, looked up): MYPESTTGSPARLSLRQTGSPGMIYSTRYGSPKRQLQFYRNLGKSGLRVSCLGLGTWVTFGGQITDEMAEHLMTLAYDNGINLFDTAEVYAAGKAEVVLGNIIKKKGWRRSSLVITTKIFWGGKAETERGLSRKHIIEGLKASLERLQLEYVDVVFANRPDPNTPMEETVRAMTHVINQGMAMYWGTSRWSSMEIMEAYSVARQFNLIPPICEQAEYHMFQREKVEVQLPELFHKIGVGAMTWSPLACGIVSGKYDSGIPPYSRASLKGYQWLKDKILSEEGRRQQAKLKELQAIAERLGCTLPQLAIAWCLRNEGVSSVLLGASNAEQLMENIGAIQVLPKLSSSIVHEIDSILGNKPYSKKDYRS

In general, inhibition refers to the change of the read-out against control, counted positive when it falls. In the case of `CC(=O)Nc1ccc(S(=O)(=O)Nc2nc3n(n2)C(c2ccccc2)CC(=O)N3)cc1` (stereo not given), the cell count in [1] came out at 456. Besides, the inhibition was -7.4% (inactive) in [1]; -106% (inactive) in experiment [3]; 21% (inactive) in experiment [5]; -0.258% (inactive) in experiment [10]; 16.4% (inactive) in experiment [11]; 16.2% (inactive) in experiment [12]. Further, the inhibition of aggregation in experiment [2] was -5.2% (inactive). The results for the nuclei count in experiment [2] and in experiment [3] were 116% and 137%, respectively. Also, the z-score is -0.235 in experiment [4] (setting [13]), -1.01 in experiment [4] (setting [14]) and 1.56 in experiment [4] (setting [15]). Also, in experiment [6], the fluorescence slope was -0.507 (inactive). Besides, the NADPH fluorescence slope in experiment [7] was -2e-05 (inactive). Further, the slope in experiment [8] is 0.00521 (inactive). Further, the outcome in [9] was inactive.

Take `CCOC(=O)c1ccc(-n2c(=O)[nH]c3ccccc3c2=O)cc1`: the cell count in experiment [1] came out at 443. The inhibition in experiment [1] was -3.4% (inactive); in experiment [3], -140% (inactive); in experiment [5], 11.4% (inactive); in experiment [10] it was 9.26% (inactive); in experiment [11], -16.9% (inactive); in experiment [12], -29.3% (inactive). In addition, the inhibition of aggregation in [2] is 7.1% (inactive). In addition, the nuclei count in [2] was 80%; in experiment [3], 136%. Moreover, the z-score was -0.719 in experiment [4] (setting [13]), -0.246 in experiment [4] (setting [14]) and 0.316 in experiment [4] (setting [15]). Further, the fluorescence slope in [6] is -0.415 (inactive). Also, in [7], the NADPH fluorescence slope was -5.7e-05 (inactive). For the same compound, the slope in [8] was 0.00476 (inactive). For the same compound, in [9], the call was inactive.

As for `NC(N)=NS(=O)(=O)c1ccc(N)cc1`, in experiment [1], the cell count is 630. Besides, the inhibition in experiment [1] was 0.4% (inactive); in experiment [3], -107% (inactive); in experiment [5] it was 14.6% (inactive); in experiment [10] it was -2.06% (inactive); in experiment [11], 18.4% (inactive); in [12], 34.4% (inactive). In experiment [2], the inhibition of aggregation was 9.4% (inactive). The values for the nuclei count in experiment [2] and in experiment [3] were 99.7% and 136%, respectively. The z-score in experiment [4] (setting [13]) was 0.695; in experiment [4] (setting [14]), -0.407; in experiment [4] (setting [15]), -0.348. Besides, the fluorescence slope in experiment [6] is -0.497 (inactive). For the same compound, in [7], the NADPH fluorescence slope is -7.4e-05 (inactive). Moreover, in [8], the slope is 0.00546 (inactive). Also, the compound was classed as inactive in experiment [9].

On to `COC(=O)c1cc(Br)c(=O)n(CCc2ccc(F)cc2)c1`, for which the cell count in experiment [1] is 595. In addition, the inhibition was -7.1% (inactive) in [1]; 6.1% (inactive) in experiment [3]; 1.9e-07% (inactive) in experiment [5]; -7.76% (inactive) in [10]; 4.86% (inactive) in experiment [11]; 5.55% (inactive) in experiment [12]. For the same compound, in experiment [2], the inhibition of aggregation was -4.6% (inactive). The nuclei count in [2] stood at 93.4%; in experiment [3], 151%. The figures for the z-score in experiment [4] (setting [13]), in experiment [4] (setting [14]) and in [4] (setting [15]) were -0.681, 0.872 and 1.23, respectively. For the same compound, in experiment [6], the fluorescence slope was -0.324 (inactive). The NADPH fluorescence slope in experiment [7] is -5.7e-05 (inactive). In experiment [8], the slope was 0.00485 (inactive). Further, in [9], the outcome was “active; no signal in intestine only”.

Consider `CC(Cc1ccc(O)c(O)c1)C(C)Cc1ccc(O)c(O)c1` (stereo not given), for which, in [1], the cell count is 641. Further, the inhibition in [1] is 12.1% (inactive); in [3] it was -62.1% (inactive); in experiment [5] it was 16.8% (inactive); in experiment [10], -9.23% (inactive); in experiment [11] it was 3.4% (inactive); in experiment [12] it was -2.88% (inactive). For the same compound, the inhibition of aggregation in experiment [2] is -17.2% (inactive). Also, the figures for the nuclei count in [2] and in experiment [3] were 100% and 127%, respectively. Further, the z-score in [4] (setting [13]) is 0.848; in [4] (setting [14]), 0.39; in experiment [4] (setting [15]) it was -0.226. Also, the fluorescence slope in [6] was -0.504 (inactive). Moreover, the NADPH fluorescence slope in experiment [7] was -8.3e-05 (inactive). Besides, in experiment [8], the slope was 0.00569 (inactive). Besides, in experiment [9], the outcome was inactive.
